Experimental data published in PubChem BioAssay (Tox21).
Records with an inconclusive call do not appear. Activity calls are given as the source filed them. Unless noted, the call rests on the fitted dose curve; in most records, active means well fitted curve in the direction sought with a large enough effect in the repeat runs; inconclusive means weak or mixed curves; inactive means no such curve, though single readings can be large; an effect the other way counts as inactive or inconclusive.

Assays:
[1] = qHTS assay to identify small molecule agonists of H2AX (AID 1224845; active means well fitted activation curve with a large enough effect in the signal ratio in the repeat runs, not every such curve was filed as active; the % refers to the signal ratio; further: on the % scale 0 is the no-effect control and ±100 the full control effect)
Procedure, shortened: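 Wild-type CHO-K1 cells, plated overnight, exposed 3hr at 37C to 15 concentrations (0.76% DMSO final). Lysed, then HTRF anti-pH2AX (S139) cryptate and anti-H2AX-d2 antibodies, 24 hr room temperature; 665/620 nm emission read.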

[2] = qHTS assay to identify small molecule agonists of the hypoxia (HIF-1) signaling pathway (AID 1224846; active means well fitted activation curve with a large enough effect in the signal ratio in the repeat runs, not every such curve was filed as active; the % refers to the signal ratio; further: on the % scale 0 is the no-effect control and ±100 the full control effect)
Procedure, shortened: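 Beta-lactamase FRET read-out (CCF4-AM substrate) from ME-180 cells carrying an HRE-driven bla reporter, after 17 hrs compound exposure at 37C/5% CO2. Cells were seeded at 2,000 per well in 0.5% dialyzed FBS medium and preincubated 5 hrs.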

[3] = qHTS assay to identify small molecule agonists of H2AX - cell viability counter screen (AID 1224847; calls by dose curve; further: nearly all actives have a fitted effect of over 30% in size; further: potency means the concentration at half of the fitted maximal effect)
Procedure, shortened: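 Counter-screen for viability: CellTiter-Glo ATP luminescence read after 3 h compound treatment (15-point titration, 0.76% DMSO final) of CHO-K1 cells at 37C, with 30 min room-temperature reagent incubation.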

[4] = qHTS RealTime-Glo MT Cell Viability Assay in HepG2 cells - 24 hour (AID 1224867); further: on the % scale 0 is the no-effect control and ±100 the full control effect; nearly all actives have a fitted effect of over 50% in size
Procedure, shortened: (§1)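 HepG2 cells were seeded at 600 cells/well together with NanoLuc luciferase and a cell-permeant prosubstrate, preincubated 5 h at 37 C/5% CO2, then pin-dosed with compounds in DMSO. Nonlytic luminescence from viable cells was read at each time point.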

[5] = qHTS RealTime-Glo MT Cell Viability Assay in HEK293 cells - 32 hour (AID 1224868); further: nearly all actives have a fitted effect of over 50% in size; further: potency means the concentration at half of the fitted maximal effect
Procedure, shortened: (§2)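 HEK293 cells were seeded at 600 cells/well together with NanoLuc luciferase and cell-permeant prosubstrate, preincubated 5 h at 37 C/5% CO2, then given compound in DMSO by pintool. Luminescence from viable-cell prosubstrate reduction was read repeatedly over 40 h.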

[6] = A CellTox Green Cytotoxicity Assay to monitor cytotoxicity in HEK293 cells - 0 hour (AID 1224869); further: on the % scale 0 is the no-effect control and ±100 the full control effect; nearly all actives have a fitted effect of over 50% in size
Procedure, shortened: (§3)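 Read-out: fluorescence of a cell-impermeant cyanine dye staining DNA of dead cells, proportional to cytotoxicity. HEK293, 600 cells/well with reagent, compound (23 nL DMSO) added after 5 h; reads at 0, 8, 16, 24, 32, 40 h.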

[7] = qHTS RealTime-Glo MT Cell Viability Assay in HepG2 cells - 40 hour (AID 1224870); further: on the % scale 0 is the no-effect control and ±100 the full control effect; nearly all actives have a fitted effect of over 50% in size
Procedure, shortened: (§4)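 HepG2 cells (600/well) mixed with RealTime-Glo MT reagent, settled 5 h at 37 C/5% CO2 before compound addition. Nonlytic NanoLuc luminescence from viable-cell prosubstrate reduction read repeatedly during 40 h treatment at 37 C.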

[8] = A CellTox Green Cytotoxicity Assay to monitor cytotoxicity in HEK293 cells - 40 hour (AID 1224871); further: nearly all actives have a fitted effect of over 45% in size; further: potency means the concentration at half of the fitted maximal effect
Procedure, shortened: as §3

[9] = qHTS RealTime-Glo MT Cell Viability Assay in HEK293 cells - 16 hour (AID 1224872); further: nearly all actives have a fitted effect of over 50% in size; further: potency means the concentration at half of the fitted maximal effect
Procedure, shortened: as §2

[10] = qHTS RealTime-Glo MT Cell Viability Assay in HepG2 cells - 8 hour (AID 1224873); further: nearly all actives have a fitted effect of over 55% in size; further: potency means the concentration at half of the fitted maximal effect
Procedure, shortened: as §4

[11] = qHTS RealTime-Glo MT Cell Viability Assay in HEK293 cells - 40 hour (AID 1224874); conditions: RealTime-Glo luminescence; max response: hits give low values; further: nearly all actives have a fitted effect of over 50% in size; further: potency means the concentration at half of the fitted maximal effect; on max response: on the % scale 0 is the no-effect control and ±100 the full control effect
Procedure, shortened: (§5)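 Luminescence readout at each listed time point; HEK293, 600 cells/well, RealTime-Glo MT reagent added with cells; compounds pinned (23 nL in DMSO) after 5 h at 37 C; continuous culture at 37 C.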

[12] = qHTS RealTime-Glo MT Cell Viability Assay in HepG2 cells - 32 hour (AID 1224877); further: on the % scale 0 is the no-effect control and ±100 the full control effect; nearly all actives have a fitted effect of over 55% in size
Procedure, shortened: as §1

[13] = qHTS RealTime-Glo MT Cell Viability Assay in HEK293 cells - 0 hour (AID 1224880); further: top concentration of the series differs between compounds; on the % scale 0 is the no-effect control and ±100 the full control effect; nearly all actives have a fitted effect of over 45% in size
Procedure, shortened: as §5

[14] = qHTS assay to identify small molecule agonists of the hypoxia (HIF-1) signaling pathway - cell viability counter screen (AID 1224844; calls by dose curve)
Procedure, shortened: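 CellTiter-Glo luminescence read-out, 30 min RT, taken in the same wells as the beta-lactamase HRE reporter assay; HRE-bla ME-180 cells, 0.5% dialyzed FBS, 17 hr compound treatment at 37C, 5% CO2.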

[15] = A CellTox Green Cytotoxicity Assay to monitor cytotoxicity in HEK293 cells - 24 hour (AID 1224875); further: on the % scale 0 is the no-effect control and ±100 the full control effect; nearly all actives have a fitted effect of over 45% in size
Procedure, shortened: as §3

[16] = A CellTox Green Cytotoxicity Assay to monitor cytotoxicity in HepG2 cells - 16 hour (AID 1224876); further: on the % scale 0 is the no-effect control and ±100 the full control effect; nearly all actives have a fitted effect of over 45% in size
Procedure, shortened: (§6)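 HepG2, 600 cells/well premixed w/ CellTox Green; 5 h settle, 37 C/5% CO2; pintool cpd add (DMSO); 37 C, 40 h; fluorescence read at 0, 8, 16, 24, 32, 40 h.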

[17] = A CellTox Green Cytotoxicity Assay to monitor cytotoxicity in HepG2 cells - 24 hour (AID 1224878)
Procedure, shortened: as §6

[18] = A CellTox Green Cytotoxicity Assay to monitor cytotoxicity in HepG2 cells - 40 hour (AID 1224879); further: on the % scale 0 is the no-effect control and ±100 the full control effect; nearly all actives have a fitted effect of over 40% in size
Procedure, shortened: as §6

[19] = qHTS assay to identify small molecule agonists of the estrogen related receptor (ERR) signaling pathway from Tox21 library (AID 1224849; calls by dose curve; further: on the % scale 0 is the no-effect control and ±100 the full control effect; nearly all actives have a fitted effect of over 15% in size); conditions: ERR reporter cell line, ONE-Glo luciferase, 18 h; at 92.4 µM (top of the series) unless noted
Procedure, shortened: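 Luminescence readout (ONE-Glo, 30 min RT) after 18 h compound exposure at 37 C of NTP-supplied ERR reporter cells; cells were plated 6 h before compound addition by pin tool.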

[20] = qHTS assay to identify small molecule antagonists of the estrogen related receptor (ERR) signaling pathway from Tox21 library (AID 1224848)
Procedure, shortened: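 Quantitative high-throughput format: ERR reporter cells (2,000/well) pre-incubated 6 h, treated 18 h at 37 C with compounds in DMSO alongside positive and negative controls, then read by ONE-Glo luminescence.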

CCCC(C)c1ccccc1O (stereo not drawn)
inactive: Potency [1] | Potency [2] | Potency [4] | Potency [5] | Potency [6] | Potency [7] | Potency [9] | Potency [10] | max response [11] -11.1% | Potency [12] | Potency [13]
active: Potency [3] 80 µM | Potency [8] 49 µM

CCc1oc2ccccc2c1C(=O)c1cc(Br)c(O)c(Br)c1
inactive: Potency [14] | Potency [4] | Potency [6] | Potency [7] | Potency [8] | Potency [10] | Potency [15] | Potency [16] | Potency [17] | Potency [18] | Potency [13]

O=C1c2c(O)ccc(Nc3ccc(CCO)cc3)c2C(=O)c2c([N+](=O)[O-])ccc(O)c21
inactive: Potency [5] | Potency [6] | Potency [7] | Potency [8] | max response [11] -18.6% | Potency [15] | Potency [16] | Potency [12] | Potency [17] | Potency [18] | Potency [13]

NNc1nc(-c2ccccc2)cs1
inactive: activity change, positive = activation [19] -30.7% | Potency [4] | Potency [6] | Potency [7] | Potency [8] | Potency [15] | Potency [16] | Potency [12] | Potency [17] | Potency [18] | Potency [13]

CCC(Cl)C(Cl)C(Cl)CC(Cl)C(Cl)C(C)Cl (stereo not drawn)
inactive: Potency [2] | Potency [4] | Potency [5] | Potency [7] | Potency [8] | Potency [10] | max response [11] -19.8% | Potency [15] | Potency [16] | Potency [17] | Potency [18] | Potency [13]

O=C1Cc2cc(CCN3CCN(c4nsc5ccccc45)CC3)c(Cl)cc2N1
inactive: Potency [6] | Potency [7] | Potency [13]
active: Potency [20] 26.6 µM | Potency [8] 26.8 µM | Potency [9] 23.9 µM

CCN(Cc1cccnc1)C(=O)c1cccc(Cl)c1[C@]1(C)C(=O)N(Cc2ccc(OC)cc2OC)c2ccc(Cl)cc21
active: Potency [5] 20.4 µM | Potency [9] 22.9 µM | Potency [10] 20.4 µM | Potency [11] 20.4 µM
inactive: Potency [1] | Potency [3] | Potency [6] | Potency [8] | Potency [15] | Potency [16] | Potency [17] | Potency [18] | Potency [13]

C/C(=C(/OCCOc1ccc(Cl)cc1)c1ccc(Cl)cc1Cl)n1ccnc1
inactive: Potency [1] | Potency [3] | Potency [4] | Potency [6] | Potency [7] | Potency [8] | Potency [10] | Potency [15] | Potency [12] | Potency [18] | Potency [13]
